Compound activity as filed in PubChem.
SRC3 TRFRET art – TR-FRET artefact, counter-screen to PPARgamma/SRC-3 agonist assay; PPARgamma/SRC-3 format; stronger effect = higher value; TR-FRET ratio at 8 µM; 0.39% of 99,000 active
PPARg SRC-1 ag – PPARgamma-driven SRC-1 recruitment agonism. activation, % at 8 µM. PPARgamma-SRC-1 coactivator recruitment biochemical assay. P37231. 0.41% of 200,000 active. AID 631; in the data active = activation above about 19%;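 note: 0% = DMSO and 100% = reference agonist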
PPARg SRC2 recr – PPARgamma-driven SRC-2 recruitment agonism. P37231. 0.34% of 200,000 active. activation, % at 8 µM. PPARgamma LBD-SRC-2 recruitment, biochemical; in the data active = activation above about 22%;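 note: 0% = vehicle and 100% = reference agonist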
PPARg SRC3 recr – agonists of human PPARgamma SRC-3 coactivator recruitment | biochemical PPARgamma/SRC-3 coactivator recruitment assay | activation, % at 8 µM | 0.26% of 200,000 active | AID 731; in the data active = activation above about 23%;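 note: 0% = DMSO and 100% = reference agonist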
SRC1 TRFRET art – TR-FRET artefact, counter-screen to PPARgamma/SRC-1 agonist assay. TR-FRET detection artefact counter-screen, emission ratio; stronger effect = higher value. 0.34% of 99,000 active. TR-FRET ratio at 8 µM. AID 1051; in the data active = TR-FRET ratio above about 2300
TR-FRET SRC-2 ct – flags TR-FRET format artefacts in PPARgamma SRC-2 recruitment agonist screen; TR-FRET artefact counter-screen; stronger effect = higher value; TR-FRET ratio at 8 µM; 0.4% of 200,000 active; AID 1049
PPARg SRC2 conf – confirmation of agonists of SRC-2 recruitment by human PPARgamma. activation, % at 8 µM. 52% of 790 active. shares compounds with PPARg SRC3 recr. biochemical SRC-2 recruitment by PPARgamma; in the data active = activation above about 22%;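 note: 0% = vehicle alone and 100% = reference agonist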
PPARg SRC1 ag – human PPARgamma SRC-1 recruitment agonism, confirmation. shares compounds with PPARg SRC3 recr. PPARgamma–SRC-1 coactivator recruitment biochemical assay. activation, % at 8 µM. 43% of 790 active. AID 1300; in the data active = activation above about 20%;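 note: 0% = vehicle wells and 100% = reference agonist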
PPARg SRC3 ag – confirmation of agonists of SRC-3 recruitment by human PPARgamma. shares compounds with PPARg SRC3 recr. activation, % at 8 µM. 29% of 790 active. biochemical PPARgamma-SRC-3 coactivator recruitment, agonist mode; in the data active = activation above about 24%;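 note: 0% = vehicle wells and 100% = reference agonist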
An asterisk follows results filed as active; / = no result shown. An excerpt weighted towards active compounds, which were near 0.9% of everything screened. Cut-off read from the data, not from the text of the source, unless noted: active = TR-FRET ratio above about 2000; inactive = the rest.

SMILES | SRC3 TRFRET art | PPARg SRC-1 ag | PPARg SRC2 recr | PPARg SRC3 recr | SRC1 TRFRET art | TR-FRET SRC-2 ct | PPARg SRC2 conf | PPARg SRC1 ag | PPARg SRC3 ag
Cc1ccc(Sc2c(O)c3ccccc3n(C)c2=O)cc1 | 2226* | 24* | 26* | 16 | 2302 | 2048* | 22* | 13 | 14
CCn1c(=O)cc(SCC(=O)NCCCN2CCC(C)CC2)c2ccccc21 | 1905 | 14 | 26* | 9 | 2386* | 1872 | 21 | 13 | 12
N#CC1=C2SCN(c3ccccc3)CN2C(=O)CC1c1c(Cl)cccc1Cl (configuration not stated) | / | -4 | 2 | 6 | / | 1514 | / | / | /
Cc1cc2nc(-c3ccc(SCc4ccccc4C#N)nc3)[nH]c2cc1C | / | 36* | 59* | 46* | / | 2284* | 32* | 20* | 20
COc1ccc(Cl)cc1NC(=S)N1CCCC1 | 1612 | 5 | 8 | -3 | 1955 | 1602 | / | / | /
Cc1ccc(-c2cc(-c3ccccc3)c(C#N)c(N)n2)o1 | / | 8 | 5 | -4 | / | 1836 | / | / | /
CCOC(=O)c1sc(-c2ccc(OC)cc2)cc1NC(C)=O | 2089* | 18 | 22* | 14 | 2390* | 1849 | 43* | 30* | 32*
CN(Cc1ccccc1)C(=O)CSc1cc(=O)n(C)c2ccccc12 | 2514* | 46* | 17 | 31* | 3203* | 2656* | 32* | 22* | 24*
O=C(CSc1ncnc2c1oc1ccccc12)NCc1ccc(F)cc1 | / | 58* | 71* | 63* | / | 3344* | 48* | 34* | 29*
COCCn1c(COc2cccc(OC)c2)nnc1SCC(=O)N1CCOCC1 | / | -4 | -6 | -2 | / | 1481 | / | / | /
Cc1nnc(N2C(=O)C(O)=C(C(=O)c3ccco3)C2c2ccc(C(C)(C)C)cc2)s1 (configuration not stated) | / | 31* | 28* | 42* | / | 2126* | 39* | 31* | 25*
Cc1cc(OCC(=O)OCC(=O)Nc2cc(C(F)(F)F)ccc2N2CCOCC2)ccc1Cl | 1518 | 1 | 8 | 2 | 1986 | 1632 | / | / | /
CCn1c(=O)cc(SCC(=O)NCCCN2CCN(c3ccc(F)cc3)CC2)c2ccccc21 | / | 87* | 81* | 101* | / | 3656* | 38* | 23* | 25*
COc1ccc(-c2nc(-c3cccs3)c(-c3cccs3)[nH]2)cc1OC | / | 23* | 28* | 30* | / | 2267* | 35* | 31* | 26*
O=C(Cn1cc(C(=O)c2ccco2)c2ccccc21)NC1CCCC1 | / | -1 | 0 | 1 | / | 1361 | / | / | /
CCOc1ccc(Oc2ccc(C(F)(F)F)cc2N)cc1 | 1625 | 3 | -2 | 2 | 1714 | 1468 | / | / | /
COC(=O)[C@@H]1C(c2c(OC)cc(OC)cc2OC)=NO[C@H]1C(=O)OC | 1391 | -2 | 2 | 1 | 1704 | 1637 | / | / | /
Cc1ccc2nc(-c3cccc(NC(=O)c4ccc5c(c4)OCCO5)c3)oc2c1 | / | -10 | -2 | -10 | / | 1507 | / | / | /
Cn1c(C(=O)NCCCN2CCOCC2)cc2c(=O)n(C)c3ccccc3c21 | / | -1 | 8 | -9 | / | 1527 | / | / | /
COC(=O)c1sccc1NC(=O)Nc1ccc(Cl)c(Cl)c1 | / | 19* | 23* | 14 | / | 1921 | 8 | 2 | 4
Cc1ccc2nc(N3CCN(S(=O)(=O)c4ccc5c(c4)OCCO5)CC3)c(C#N)cc2c1 | / | 31* | 22* | 45* | / | 3423* | 14 | 8 | 6
CC[n+]1c(/C=C/c2ccc(N(C)C)cc2)ccc2ccccc21 | 2785* | 61* | 64* | 47* | 3540* | 2167* | 53* | 39* | 30*
Cn1c(=O)cc(SCC(=O)Nc2cccnc2)c2ccccc21 | / | 66* | 62* | 93* | / | 3288* | 28* | 17 | 18
CCOC(=O)Cc1csc(NC(=O)c2sc3nc4c(C)cc(C)cc4cc3c2N)n1 | / | 17 | 10 | 27* | / | 1807 | 9 | 6 | 5
Cc1cc(NC(=O)CSc2ccc(-c3nc4cc(C)c(C)cc4[nH]3)cn2)no1 | / | 2 | -9 | -16 | / | 1545 | / | / | /
SMILES | SRC3 TRFRET art | PPARg SRC-1 ag | PPARg SRC2 recr | PPARg SRC3 recr | SRC1 TRFRET art | TR-FRET SRC-2 ct | PPARg SRC2 conf | PPARg SRC1 ag | PPARg SRC3 ag
O=C(Cc1ccc(-n2c(=O)c3sccc3n(CC(=O)Nc3ccccc3F)c2=O)cc1)NCc1ccco1 | 1277 | 6 | -6 | 0 | 2047 | 1583 | / | / | /
CCOC(=O)c1c(C)[nH]sc1=S | / | 40* | 58* | 70* | / | 2727* | 33* | 21* | 25*
CCn1c(=O)cc(SCC(=O)N2CCN(c3ccccc3OC)CC2)c2ccccc21 | / | 72* | 68* | 85* | / | 2834* | 53* | 37* | 34*
Cc1cc(NC(=O)CSc2ccc(-c3ccc(F)cc3)nn2)no1 | 1459 | 4 | 3 | -6 | 2010 | 1477 | / | / | /
COc1cccc(C2C(C(=O)c3cccs3)=C(O)C(=O)N2CCN(C)C)c1OC (configuration not stated) | / | -2 | 10 | 1 | / | 1515 | / | / | /
Nc1c(C(=O)Nc2ccc(Br)cc2)sc2nc(-c3ccco3)ccc12 | / | 11 | 23* | 25 | / | 1930 | 15 | 13 | 6
Cn1c(N)c(C(=O)c2ccc(Cl)cc2)c(=O)n(C)c1=O | 1739 | -2 | 11 | 3 | 1960 | 1575 | / | / | /
COc1ccc(OC)c(-n2c(=S)[nH]c3c(sc(=S)n3-c3ccccc3)c2=O)c1 | 1415 | -2 | -4 | 4 | 1740 | 1443 | / | / | /
O=C(NCc1ccco1)c1cc(-c2ccncc2)nc2ccccc12 | / | 1 | 0 | 2 | / | 1597 | / | / | /
Cc1ccc(CN2C(=O)C3CCCN3c3ccc(C#N)cc32)cc1 (configuration not stated) | / | 7 | 16 | 29* | / | 1578 | 12 | 14 | 8
Cc1cc(C)nc(NS(=O)(=O)c2ccc(NC(=O)CSc3nc(-c4ccccc4)c(C#N)c(=O)[nH]3)cc2)n1 | 2218* | 21* | 24* | 11 | 2109 | 2049* | 14 | 11 | 11
CCOC(=O)C1C(=O)NC(SC)=C(C#N)C1c1ccccc1F (configuration not stated) | 1639 | 10 | 5 | 1 | 1865 | 1568 | / | / | /
Cc1ccc(-n2c(SCC(=O)Nc3cc(S(=O)(=O)N4CCOCC4)ccc3Cl)nc3ccccc3c2=O)cc1 | 1429 | 1 | -6 | 0 | 1829 | 1481 | / | / | /
C=CCn1c(=S)[nH]c2scc(-c3ccc(C)o3)c2c1=O | 2146* | 25* | 15 | 24* | 2448* | 2125* | 21 | 15 | 16
O=c1c2c(-c3cccs3)csc2ncn1-c1ccc(Br)cc1 | / | 4 | 17 | 4 | / | 1896 | / | / | /
S=C(Nc1ccc2nsnc2c1)N1CCCCC1 | 1795 | 17 | 22* | 9 | 2191 | 1710 | 21 | 18 | 14
